In the supplement of paper PMC13380429:
Values without a mark were called inactive.

Test system: Vero E6 infected with SARS-CoV-2
Assay: inhibition of SARS-CoV-2 cytopathic effect; higher = more antiviral protection, active = above 15
Conditions: 48 h

| Structure (SMILES) | inhibition of SARS-CoV-2 cytopathic effect (1 nM) [%] | inhibition of SARS-CoV-2 cytopathic effect (8.33 nM) [%] | inhibition of SARS-CoV-2 cytopathic effect (100 nM) [%] | inhibition of SARS-CoV-2 cytopathic effect (833.33 nM) [%] | inhibition of SARS-CoV-2 cytopathic effect (10000 nM) |
| --- | --- | --- | --- | --- | --- |
| COc1ccc2nc3cc(Cl)ccc3c(Nc3cc(CN4CCCC4)c(O)c(CN4CCCC4)c3)c2n1 [pyronaridine] | 3.08 | 4.56 | 8.6 | 3.79 | -18.6% |
| C[C@H]1[C@@H](O)O[C@@H]2O[C@@]3(C)CC[C@H]4[C@H](C)CC[C@@H]1[C@@]24OO3 | 0.99 | 1.14 | 1.39 | 1.43 | 0.11% |
| O=P(O)(O)C(O)(Cn1ccnc1)P(=O)(O)O [zoledronic-acid] | -0.24 | 2.18 | 1.88 | 0.51 | -0.12% |
| Nc1ncc(Cc2ccc(Br)cc2)s1 | -0.22 | 1.1 | 2.74 | 2.26 | 2.73% |
| Cc1oc(=O)oc1COC(=O)C1=C([C@H]2CCCO2)S[C@@H]2[C@@H]([C@@H](C)O)C(=O)N12 [faropenem-medoxomil] | 2.73 | -1.09 | -0.59 | 2.96 | 1.04% |
| NS(=O)(=O)c1nn2cc(-c3ccccc3)nc2s1 | 8.11 | 1.76 | 0.85 | 0.07 | 0.7% |
| C=CCCCCCCCCC(=O)[O][Zn][O]C(=O)CCCCCCCCC=C [zinc-undecylenate] | 0.73 | 0.52 | -0.83 | 0.72 | 2.73% |
| CCc1cc(-c2[nH]nc(C)c2-c2ccc3c(c2)OCCO3)c(O)cc1O | -2.8 | -1.99 | -0.23 | -1.82 | -2.59% |
| CN(C)CCN(Cc1cccs1)c1ccccn1 [methapyrilene] | -0.83 | -2.49 | -1.39 | -3.33 | -1.68% |
| COc1cccc(CN(C(=O)CC(C)(C)C)[C@H]2C[C@@H](C(=O)N3CCNCC3)N(Cc3ccc4c(c3)OCO4)C2)c1 | 7.37 | 2.78 | 5.86 | -0.43 | -2.99% |
| C[C@]12CCC(=O)C[C@@H]1CC[C@@H]1[C@@H]2CC[C@]2(C)[C@@H](O)CC[C@@H]12 [Dihydrotestosterone] | -0.75 | -1.02 | -1.92 | -2.8 | -3.3% |
| NCC(CC(=O)O)c1ccc(Cl)cc1 (stereo not given) [baclofen] | -0.225 | -1.56 | -2.14 | 0.04 | -0.06% |
| CC(C)(S)C(N)C(=O)O (stereo in doubt) [penicillamine-(racemic)] | -0.3 | -1.45 | -0.335 | -1.03 | -0.18% |
| C[C@@]1(O)[C@H](O)[C@@H](CO)O[C@H]1n1cnc2c(NC3CCCC3)nc(Cl)nc21 | 1.63 | 2.06 | 1.32 | 0.53 | -0.13% |
| NC(=O)c1ncn([C@@H]2O[C@H](CO)[C@@H](O)[C@H]2O)n1 [ribavirin] | -5.15 | -3.9 | -6.04 | -0.66 | 4.23% |
| COC(=O)[C@@H]1[C@H]2C[C@H]3c4[nH]c5ccccc5c4CCN3C[C@@H]2CC[C@@H]1O [yohimbine] | 0.18 | 2.4 | 1.41 | -1.6 | -0.14% |
| C[C@@H](Oc1cc(-n2cnc3ccc(CN4CCN(C)CC4)cc32)sc1C(N)=O)c1ccccc1C(F)(F)F | 1.38 | 0.72 | 1.12 | -3.55 | 54.8% (active) |
| Oc1ccc(C2CNCCc3c2cc(O)c(O)c3Cl)cc1 (stereo not given) [fenoldopam] | 5.49 | 1.3 | 4.35 | 0.98 | -5.61% |
| CC1(N2CCC(n3c([C@@H]4CCCNC4)nc4ccccc43)CC2)CCCCCCC1 | 0.07 | 0.4 | -0.65 | -3.36 | 83.5% (active) |
